This passage reports growth results from PubChem BioAssay (NCI).

Compounds without any hit were thinned out: in the full panel of roughly 83,000, 20% have a hit.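 Growth was measured after 48 h exposure to one concentration of compound in 96-well plates. Values under 10 count as active.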 Calls of active or inactive are those of the source.

For this assay, the system named is HOP-92 NSCLC. Description: NCI-60 one-dose screen, 48 h (100 = growth as untreated, 0 = no growth, -100 = all killed). The note with it: 10 µM unless noted.
In the case of `O=C(Nc1cccc2ccccc12)c1cc2ccccc2cc1O`, the growth is -22% (active).

Turning to `COc1cc2c(O)n(CCCN3CCOCC3)c3c4cnc5cccc(c(=O)c3c2cc1OC)c54`, the growth is 58.4% (inactive).

Turning to `C#CCNC(=O)CC[C@@H](C)[C@H]1CC[C@H]2[C@@H]3CC[C@@H]4CC(=O)CC[C@]4(C)[C@H]3CC[C@]12C`, the growth is -71.6% [100 µM] (active).

Take `COc1ccc(NC(=O)Nc2ccc(-c3cccnc3)cc2N2CCC(CO)CC2)cc1`: the growth is 78.1% (inactive).

As for `CC1(C(=O)O)CCC(N)(C(=O)O)C1(C)C` (configuration not stated), the growth was 89.4% (inactive).

In the case of `COc1ncc(-c2ccc3nccc(C#CCCCCC(=O)NO)c3c2)cc1NS(=O)(=O)c1ccc(F)cc1F`, the growth was -27.7% (active).

As for `O=C(O)CC1CCCCC1c1ccccc1` (configuration not stated), the growth was 99.8% (inactive).

In the case of `CC(C)=CC/C=C(/C)[C@H]1CC[C@]2(C)[C@@H]1CC[C@@H]1[C@@]3(C)CCC(=O)NC(C)(C)[C@@H]3CC[C@]12C`, the growth is -6.9% [100 µM] (active).

Regarding `Cc1nc(Cl)c2c(n1)N(C)c1ccc(Cl)cc1C(C)C2` (configuration not stated), the growth was 66% (inactive).

In the case of `Cc1ccc(N)c(O)c1`, the growth was 68.1% (inactive).

Regarding `Nc1ccc(Cl)c([N+](=O)[O-])c1`, the growth was 94% (inactive).

Regarding `O=[N+]([O-])c1cccc(N=NNc2cccc([N+](=O)[O-])c2)c1`, the growth was 64.4% (inactive).

For `C=C(C)[C@@H]1CC[C@]2(C)[C@H](CC[C@@H]3[C@@H]([C@@](C)(O)CCC=C(C)C)CC[C@]32C)[C@@]1(C)CCC(=O)N1CCN(C)CC1`, the growth was -89.9% [100 µM] (active).

`Cn1cc(-c2noc(C(=O)c3cn(C)c4ncc(Br)cc34)n2)c2ccccc21`: the growth was 37.6% (inactive).

Turning to `COc1cc(NCc2ccccc2O)c2ncccc2c1`, the growth is 81.1% (inactive).

As for `Cc1ccc(C2=C/C(=C/c3ccc(Br)cc3)C(=O)N2CCc2ccc(S(N)(=O)=O)cc2)cc1`, the growth was 89.9% (inactive).

On to `Nc1nc(Nc2ccccc2)c2ncn(Cc3ccc4c(c3)OCO4)c2n1`, for which the growth was 63.9% (inactive).

With `O=C(CCCSc1nc(-c2ccccc2)cc(-c2ccccc2)n1)NO`, the growth is -3.2% (active).

Turning to `FC(F)(F)c1ccc2c(c1)Sc1ccccc1N2`, the growth was 79.9% (inactive).

As for `O=C1NC(=O)C(Cc2ccccc2)(Cc2ccccc2)N1`, the growth was 87.5% (inactive).

On to `C=C(C)[C@@H]1CC[C@]2(C(=O)N3CCN(C)CC3)CC[C@]3(C)[C@H](CC[C@@H]4[C@@]5(C)C/C(=C/c6ccncc6)[C@H](O)C(C)(C)[C@@H]5CC[C@]43C)[C@@H]12`, for which the growth is -39.3% [100 µM] (active).

With `C[C@@H](NC(=O)[C@@H](CC(=O)N1CCC(N2CCCCC2)CC1)N1C(=O)[C@@H](N2C(=O)OC[C@@H]2c2ccccc2)[C@H]1/C=C/c1cccc(Cl)c1)c1ccccc1`, the growth is 58.3% (inactive).

In the case of `N#C/C(=C(/O)CCCO)c1nc2ccccc2c(=O)[nH]1`, the growth was 84.9% (inactive).

With `Cn1cc(-c2nnc(-c3cn(C)c4ncc(Br)cc34)s2)c2cc(Br)ccc21`, the growth was 57.2% (inactive).

As to `CC1(C)CC[C@]2(C(=O)OC(=O)[C@]34CCC(C)(C)C[C@@H]3C3=CC[C@@H]5[C@@]6(C)CCC(=O)C(C)(C)[C@@H]6CC[C@@]5(C)[C@]3(C)CC4)CC[C@]3(C)C(=CC[C@@H]4[C@@]5(C)CCC(=O)C(C)(C)[C@@H]5CC[C@]43C)[C@H]2C1`, the growth was 45.6% [100 µM] (inactive).

On to `Cn1cc(-c2noc(-c3cn(C)c4ncc(Br)cc34)n2)c2cc(Cl)ccc21`, for which the growth is 76.7% (inactive).

As to `CCc1cccc(Cl)c1`, the growth was 93.2% (inactive).

On to `c1cc2ccc3cc2cc1CNCCN1CCNCc2ccc4ccc(cc4c2)CNCCN(CCNC3)CCNCc2ccc3ccc(cc3c2)CNCC1`, for which the growth was -17.9% (active).

Turning to `COc1ccc(-c2cc(-c3ccccc3)nc(NCCNc3ccnc4cc(Cl)ccc34)n2)cc1`, the growth is -77.4% (active).

As to `O=C(N/N=C\c1cc(Cl)ccc1O)N/N=C/c1cc(Cl)ccc1O`, the growth was 21% (inactive).

For the compound `O=C1Nc2ccccc2/C1=C/C(=O)c1ccc(N2CCCCC2)cc1`, the growth was 56.7% (inactive).

Take `O=c1c2c3c(sc2n2cnnc2n1Cc1ccccc1)CCCC3`: the growth was 89.8% (inactive).

`Cn1c(=O)c(C#N)c(-c2ccco2)n2c(S(=O)(=O)Cc3ccccc3)nnc12`: the growth was 92.8% (inactive).

Take `CCCCCn1sc(=O)n(Cc2ccc(CNC(=O)OCc3ccc4cccc(O)c4n3)cc2)c1=O`: the growth is -52.5% (active).

Take `O=C(N/N=C/c1ccc([N+](=O)[O-])cc1)c1ccc(Br)o1`: the growth is 101% (inactive).

In the case of `C=C(C)[C@@H]1CC[C@]2(COCCC#N)CC[C@]3(C)[C@H](CC[C@@H]4[C@@](C)(CCCNCCC#N)[C@H](C(=C)C)CC[C@]43C)[C@@H]12`, the growth is -14.6% [100 µM] (active).

Consider `C=C(C)[C@@H]1CC[C@]2(C(=O)OC)CC[C@]3(C)[C@H](CC[C@@H]4[C@@]5(C)CC/C(=N\OCCC(=NCCC#N)NOCCC#N)C(C)(C)[C@@H]5CC[C@]43C)[C@@H]12`, for which the growth was -15% [100 µM] (active).
